Only some compounds are listed: those with a hit (about 3.2% of all), similar ones and a draw of the others.
ANO1 activ: activators or potentiators of mouse TMEM16A chloride channel | Q8BHY3 | HEK293 TMEM16A/YFP-H148Q/I152L, iodide quench fluorescence; active compounds read low | B-score at 10 µM | hit rate 0.3% among 340,000;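 active = fluorescence-ratio B-score plate-corrected deviation score at least 3 library SD below zero, with starting fluorescence score within 5 deviations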;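 note: channel opened by trigger with iodide after compound preincubation; score built on the fluorescence ratio of max minus min over baseline; more negative score means more quench and so TMEM16A activation or potentiation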
HDAC3 inhib: inhibitors of human histone deacetylase 3 | O15379 | recombinant HDAC3, fluorogenic peptide/trypsin coupled, fluorescence | inhibition, % at 8.3 µM | hit rate 0.15% among 320,000 | AID 2718; in the data active = inhibition above about 26%, passing the limit was not always enough
TMEM16A inh: mouse TMEM16A channel inhibition, primary screen. AID 588511. Q8BHY3. normalized B-score (activity score, 25-100; higher = stronger inhibition) at 10 µM. HEK293 TMEM16A/YFP iodide influx fluorescence, ionomycin. hit rate 1.2% among 310,000;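 active = ratio plate-corrected score three or more library SD toward inhibition, starting fluorescence score within five deviations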;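 note: score derived from kinetic fluorescence span divided by baseline fluorescence per well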
CHT PAM: allosterically activates the human high affinity choline transporter. Q9GZV3. CHT-expressing cells, membrane potential dye, choline EC20; active compounds read high; LV-AA mutant CHT in HEK293 cells. B-score at 10 µM. hit rate 0.49% among 310,000. AID 488977;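 active = initial fluorescence not abnormally high and integrated response B-score, plate-corrected, over 3 SD above library mean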
Target sequence (Q9GZV3 whole entry, looked up): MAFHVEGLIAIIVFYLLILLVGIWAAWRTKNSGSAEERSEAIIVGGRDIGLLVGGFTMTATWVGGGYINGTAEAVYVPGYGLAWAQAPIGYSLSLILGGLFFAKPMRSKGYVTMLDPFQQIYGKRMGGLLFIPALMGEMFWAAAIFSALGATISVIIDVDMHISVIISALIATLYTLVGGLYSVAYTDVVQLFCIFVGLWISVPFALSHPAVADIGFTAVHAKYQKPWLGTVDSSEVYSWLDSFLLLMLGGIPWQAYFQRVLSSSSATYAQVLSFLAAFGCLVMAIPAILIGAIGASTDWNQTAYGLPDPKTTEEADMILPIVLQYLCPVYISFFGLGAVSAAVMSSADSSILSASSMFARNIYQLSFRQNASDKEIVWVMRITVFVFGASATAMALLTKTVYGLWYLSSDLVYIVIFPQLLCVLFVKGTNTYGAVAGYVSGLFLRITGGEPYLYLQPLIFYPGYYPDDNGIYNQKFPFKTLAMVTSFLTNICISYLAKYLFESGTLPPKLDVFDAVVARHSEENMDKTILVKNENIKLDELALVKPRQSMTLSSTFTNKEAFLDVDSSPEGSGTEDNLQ
CHT inh: human CHT choline transport inhibition | Q9GZV3 | CHT-expressing cells, membrane potential dye, choline response; active compounds read low | B-score at 10 µM | hit rate 0.86% among 310,000 | AID 488975;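 active = B-score over 3 SD under the library average, and starting fluorescence ratio not unusually high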;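 note: choline stimulus applied at its EC90 after an EC20 pre-addition; B-score computed on integrated fluorescence ratio after choline addition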
PHOSPHO1 inh: PHOSPHO1 (human) inhibition. Q8TCT1. recombinant PHOSPHO1, absorbance phosphatase assay. inhibition, % at 13.3 µM. hit rate 1.1% among 290,000; in the data active = inhibition above about 60%
CHT activ conf: human CHT activation, confirmatory screen; shares compounds with CHT PAM; CHT-expressing cells, membrane potential dye fluorescence (FDSS); % of choline EC20–EC90 response window; HEK293 expressing CHT LV-AA mutant; choline added at its EC20; activation, % at 10 µM; hit rate 91% among 2,500;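 active = primary screen active, with duplicate mean activation above negative control mean plus 3 SD, cut at about 11% in these data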
HEK293 MP dye: counter-screen for CHT activators: effect in parental HEK293 cells; shares compounds with CHT PAM; membrane potential dye fluorescence (FDSS); measured after EC20 choline addition; ratio readout change at 10 µM, hits read low; hit rate 62% among 2,500;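 active = duplicate-averaged ratio beyond 3 SD from buffer wells, up or down, though filed actives are nearly all decreases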
An asterisk follows results filed as active; i = inactive; x = no result given.

SMILES | ANO1 activ | HDAC3 inhib | TMEM16A inh | CHT PAM | CHT inh | PHOSPHO1 inh | CHT activ conf | HEK293 MP dye
Cn1nnnc1Sc1ncnc2scc(-c3ccc[nH]3)c12 | i | 3 | x | x | x | x | x | x
CCCC(c1nnnn1Cc1ccco1)N1CCN(c2cc(Cl)ccc2C)CC1 (centres undefined) | i | 4 | i | 6.7* | i | 4 | 35* | i
O=C(NCC(c1ccco1)N1CCc2ccccc21)c1cccc([N+](=O)[O-])c1 (centres undefined) | i | 3 | i | i | i | x | 23* | i
O=C1c2cnc3nc(SCc4ccc(Cl)cc4)nn3c2CC2c3ccccc3CCN12 (centres undefined) | i | 0 | i | 6.9* | i | 18 | -2 | i
Cc1nc(N)sc1-c1csc(Nc2cccc(O)c2)n1 | i | 6 | i | i | i | 30 | x | x
COc1ccc(C)cc1NC(=O)CNc1ccccc1CN(C)C1CCCCC1 | i | 7 | i | 6.4* | i | -9 | 22* | i
Cc1ccc(-c2nn3c(C)nnc3s2)cc1NC(=O)C(C)C | i | 3 | i | i | i | -4 | x | x
O=C(CCCn1c(=O)c2sccc2n(CC(=O)OCc2ccccc2)c1=O)NCc1ccco1 | i | 1 | i | i | i | 2 | x | x
COc1cc(OC)c(NC(=O)C(=O)CC(=O)c2ccc(C)cc2C)cc1Cl | i | 7 | i | i | i | -1 | x | x
COc1ccc(C)cc1Nc1n[n+](-c2ccccc2)c(-c2ccc(SC)cc2)s1 | i | 8 | i | 7.8* | i | -19 | 46* | i
COc1ccccc1NC(=S)N1CCOCC1 | i | 1 | i | i | i | 3 | x | x
COc1ccc(C(=O)N/N=C/c2cc3ccccc3[nH]c2=O)cc1 | i | -9 | i | i | i | 40 | 29* | -32*
CCOC(=O)C1CN(S(=O)(=O)c2cccs2)c2ccc(CC(=O)OC)cc2O1 (centres undefined) | i | -3 | i | i | i | 38 | x | x
CC(C)CNC(=O)c1ccc(Cl)c(NC(=O)COc2ccccc2)c1 | x | 0 | i | i | i | 37 | x | x
COCc1cc(C)nc(SCC[N+](C)(C)CC(=O)c2ccc(Br)cc2)c1C#N | i | 0 | i | i | i | -8 | x | x
CCN(CC(=O)Nc1ccccc1C(F)(F)F)C(=O)CCOc1ccc(C)cc1 | i | x | i | i | i | x | 7 | i
CC1CCCN(c2nc3nonc3nc2Nc2ccccc2F)C1 (centres undefined) | i | -9 | i | i | i | 26 | x | x
Cc1cc(CNC(=O)C2CCC(=O)N(Cc3cccc(C(F)(F)F)c3)C2)no1 (centres undefined) | i | 3 | i | i | i | 18 | x | x
Clc1ccc(Cn2ncc3c(N4CCCC4)ncnc32)cc1 | i | x | i | i | i | -13 | x | x
CC(C)COC(=O)n1c(=O)oc2cc(S(=O)(=O)N3CCCCC3)ccc21 | i | 5 | i | i | i | 0 | x | x
Nc1cnnc(N/N=C\c2ccccc2)c1Cl | i | 9 | i | 6.4* | i | x | 57* | -54*
Cc1ccc[n+](Cc2ccc([N+](=O)[O-])cc2)c1 | i | -3 | i | i | i | 22 | x | x
CCOC(=O)N1CCN(C(=O)c2ccc(N(Cc3ccc(Cl)cc3)S(C)(=O)=O)cc2)CC1 | i | 2 | i | 8.8* | i | 34 | 2 | i
Cc1cc(NCCNC2=CC(=O)CCC2)nc2ccccc12 | i | 2 | i | i | i | -35 | 48* | -47*
O=C(Nn1c(O)c(C=C2N=c3ccccc3=N2)sc1=S)c1ccc(Cl)cc1 | i | 11 | i | i | i | 42 | x | x

Screening data deposited in PubChem BioAssay by several laboratories.
